# Source: PubChem BioAssay (NCATS)
# Results filed as inconclusive are left out. Values without a mark were called inactive. The source made the active and inactive calls. Calls follow the shape of the dose curve; as a rule, active = well fitted inhibition curve with a large enough effect; inconclusive = small, poorly fitted or top-dose-only effect; inactive = flat fitted curve, though single readings scatter.
# Test system: CRL-7250
# Assay: Cytotoxic Profiling of Annotated Libraries Using Quantitative High-Throughput Screening (AID 1296008); also: nearly all actives have a fitted effect of over 60% in size
# Settings: Five cell lines viability, CellTiter-Glo ATP luminescence, 48-72 h; max response: stronger effect = lower value
# Outline: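 Cytotoxicity was measured as CellTiter-Glo ATP luminescence, read after 10 min at room temperature. Compound treatment of the cells lasted 48 or 72 hr at 37 degrees Celsius in a qHTS format.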
# % is scaled to controls: 0 for no effect and ±100 for the full control effect; potency is read from the fitted curve at half-maximal effect.
Compound,max response,Potency,outcome
C[C@@]12CC[C@@H]3[C@@](CC[C@H]4[C@@]3(C)CCC[C@@]4(C)C(=O)O)(CC1=O)C2,-4.96%,,
O=C(O)c1ccccc1NCCc1ccccc1,4.16%,,
C/C=C(\C)C(=O)OCC1OC(OC2OC(COC(=O)/C(C)=C/C)C(OC3OC(CO)C(OC(=O)/C(C)=C/C)C(OC(=O)/C(C)=C/C)C3O)C(O)C2O)C(O)C(O)C1OC1OC(CO)C(OC(=O)/C(C)=C/C)C(OC(=O)/C(C)=C/C)C1O (stereo not given),-8.02%,,
CNC(=O)c1ccccc1Nc1nc(Nc2ccc(N3CCNCC3)cc2)ncc1Cl,,0.092 µM (active),
COc1ccc(-c2nc(-c3ccc(-c4cccc(Cl)c4)o3)[nH]c2-c2ccc(OC)cc2)cc1,,,inactive
CC(c1ncncc1F)C(O)(Cn1cncn1)c1ccc(F)cc1F (stereo not given),,,inactive
COC(=O)C1=COC(O[C@@H]2O[C@H](CO)[C@@H](O)[C@H](O)[C@H]2O)[C@H]2[C@@H]1[C@H](OC(=O)CCc1ccc(O)cc1)C[C@]2(C)O (stereo not given in full),,,inactive
C/C1=C\CC[C@H](C)CCO[C@@H]2O[C@H](CO[C@@H]3OC[C@](O)(COC1=O)[C@H]3O)[C@@H](O)[C@H](O)[C@H]2O,,,inactive
c1cc(OCCCN2CCCCC2)ccc1CN1CCCCC1,-3.26%,,
COC(C(=O)N1Cc2[nH]nc(NC(=O)c3ccc(N4CCN(C)CC4)cc3)c2C1)c1ccccc1 (stereo not given),,1.84 µM (active),
COc1c/c(=C2\C=c3ccccc3=N2)[nH]/c1=C\c1[nH]c(C)cc1C,,1.84 µM (active),
C=C1C(=O)O[C@H](CCC)[C@H]1C(=O)O,3.05%,,
CC(C)S(=O)(=O)N[C@H]1CCOC[C@@H]1c1ccc(-c2ccc(C#N)s2)cc1,,,inactive
C=C(C(=O)O)C1CCC2(C)CCC(O)C(=C)C2C1 (stereo not given),-9.49%,,
C=C1C(=O)OC2CC(C)=C(C(C)CCCO)C(O)C12 (stereo not given),,,inactive
C[C@@H]1O[C@@H](O[C@@H]2[C@@H](O)[C@H](O[C@H]3[C@H](O[C@H]4CC[C@@]5(C)C(CC[C@]6(C)C5CC=C5[C@@H]7CC(C)(C)CC[C@]7(C(=O)O[C@@H]7O[C@H](CO)[C@@H](O)[C@H](O)[C@H]7O[C@@H]7O[C@@H](C)[C@H](O[C@@H]8O[C@@H](C)[C@H](O)[C@@H](O)[C@H]8O)[C@@H](O)[C@H]7O)CC[C@]56C)[C@@]4(C)CO)O[C@H](C(=O)O)[C@@H](O)[C@@H]3O)O[C@H](CO)[C@H]2O)[C@H](O)[C@H](O)[C@H]1O (stereo not given in full),,,inactive
CCOc1ccc2nc(SCCN3CCOCC3)[nH]c2c1,-3.31%,,
CN1CCN(C2CCC(n3cc(-c4ccc(Oc5ccccc5)cc4)c4c(N)ncnc43)CC2)CC1 (stereo not given),,5.8 µM (active),
O=C(O)/C=C/c1ccc(O)c(O[C@@H]2O[C@H](CO)[C@@H](O)[C@H](O)[C@H]2O)c1,,,inactive
Nc1nccn2c(C3CCC(C(=O)O)CC3)nc(-c3cc4cccc(Cl)c4[nH]3)c12 (stereo not given),,1.46 µM (active),

Compound,max response,Potency,outcome
CC(=O)O[C@H]1CC[C@H](C)[C@@]2(C)[C@H](OC(C)=O)c3c(C)coc3C(=O)[C@H]12,-18.1%,,
C1CCC[C@H]2CCCN3CC[C@@H](CCCCCC[C@@H]4CCCN5CC[C@@H](CC1)O[C@@H]45)O[C@@H]23,0.135%,,
C[C@@H]1O[C@@H](O[C@H]2[C@H](OC(=O)[C@]34CCC(C)(C)C[C@H]3C3=CCC5[C@@]6(C)C[C@H](O)[C@H](O[C@@H]7O[C@H](CO)[C@@H](O[C@H]8OC[C@](O)(CO)[C@H]8O)[C@H](O)[C@H]7O)[C@@](C)(CO)C6[C@H](O)C[C@@]5(C)[C@]3(C)C[C@H]4O)OC[C@H](O)[C@@H]2O)[C@H](O)[C@H](O)[C@H]1O[C@@H]1OC[C@@H](O)[C@H](O[C@@H]2OC[C@](O)(CO)[C@H]2O)[C@H]1O (stereo not given in full),,,inactive
CC(=O)OC[C@@]12C(=O)C[C@@H](C)[C@]3(C[C@@H](c4ccoc4)O[C@H]3OC(C)=O)[C@H]1CCC[C@]21CO1,-15.6%,,
CCCCc1nc2cc(/C=C/C(=O)NO)ccc2n1CCN(CC)CC,,5.8 µM (active),
CC(C)(O)C1CCC(C)(C2CCC3(C)C4CCC5C(C)(C(=O)OC6OC(CO)C(O)C(O)C6O)C(O)CC(O)C56CC46CCC23C)O1 (stereo not given),,,inactive
CC(=O)c1ccc(O[C@@H]2O[C@H](CO)[C@@H](O)[C@H](O)[C@H]2O)cc1,-8.35%,,
C[C@H](Nc1ncnc2nc[nH]c12)c1cc2ccc(F)cc2nc1-c1ccccn1,-2.06%,,
CC(=O)O[C@H]1C[C@@](O)(C(C)C)C2[C@@H](OC(=O)c3ccc(O)cc3)C[C@@]3(C)O[C@H]3C[C@]21C (stereo not given in full),-0.746%,,
O=C(/C=C/c1ccc(O)cc1)N[C@@H](Cc1ccc(O)cc1)C(=O)O,-6.91%,,
C[C@@H]1O[C@@H](O[C@H]2[C@H](O)[C@@H](O)[C@H](OC[C@H]3O[C@@H](OC(=O)[C@]45CCC(C)(C)C[C@H]4C4=CCC6[C@@]7(C)CC[C@H](O[C@@H]8OC[C@H](O)[C@H](O[C@@H]9O[C@H](CO)[C@@H](O)[C@H](O)[C@H]9O)[C@H]8O)[C@@](C)(CO)C7CC[C@@]6(C)[C@]4(C)CC5)[C@H](O)[C@@H](O)[C@@H]3O)O[C@@H]2CO)[C@H](O)[C@H](O)[C@H]1O (stereo not given in full),,,inactive
C=C1C(=O)O[C@H]2[C@H]1CC/C(C)=C/CC[C@@]1(C)O[C@@H]21,-15.8%,,
CC1(C)CC[C@]2(CO[C@@H]3O[C@H](CO)[C@@H](O)[C@H](O)[C@H]3O)[C@@H](O)C[C@]3(C)C(=CCC4[C@@]5(C)CC[C@H](O[C@@H]6O[C@H](CO[C@@H]7O[C@H](CO[C@@H]8OC[C@@H](O)[C@H](O)[C@H]8O)[C@@H](O)[C@H](O)[C@H]7O)[C@@H](O)[C@H](O)[C@H]6O)C(C)(C)C5CC[C@]43C)[C@@H]2C1 (stereo not given in full),-5.37%,,
Cc1cc2c(c(=O)[nH]1)OC(C(O)CC(C)C)O2 (stereo not given),-20.7%,,
COc1ccc(Cl)c(Nc2nc3ccccc3nc2NS(=O)(=O)c2cccc(NC(=O)C(C)(C)N)c2)c1,-18.5%,,
FC(F)(F)c1cc(-c2ncn(/C=C\c3nnco3)n2)cc(C(F)(F)F)c1,-13.3%,,
O=C(CCc1nnc2n(Cc3ccc(Cl)cc3)c(=O)c3ccccc3n12)NCCC1=CCCCC1,-19.2%,,
COc1ccc(CNC(=O)c2sc3nc(C)cc(C)c3c2N)cc1,-0.266%,,
COC(=O)C[C@H]1[C@]2(C)C3=C(C)[C@H](c4ccoc4)C[C@H]3O[C@@H]2[C@H](OC(C)=O)C2[C@](C)(C(=O)OC)C=CC(=O)[C@@]21C (stereo not given in full),0.289%,,
CC1(C(=O)O)CCCC2(C)C3=CCC4CC3(CCC12)CC4CO (stereo not given),-23%,,
